Reference: PubChem BioAssay (NCI)
Compounds without any hit were thinned out: in the full panel of roughly 79,000, 15% have a hit. Activity calls are given as the source filed them. No stated cut-off is given here; in the data, active means growth inhibition above about 70%; inactive means the rest.

Legend:
[1] = NCI Yeast Anticancer Drug Screen. Data for the rad50 strain (AID 155);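 further: 0% = growth of vehicle-only cultures of the same strain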; settings: S. cerevisiae rad50 strain growth inhibition; at 50.0 µM; stronger effect = higher value
Summary of the method: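 Compounds were tested on a yeast strain with an engineered DNA damage repair alteration; the reported value is growth inhibition normalised to vehicle treatment.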

[2] = NCI Yeast Anticancer Drug Screen. Data for the mec2-1 strain (AID 157); settings: S. cerevisiae mec2-1 strain, at 50.0 µM, stronger effect = higher value
Summary of the method: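 Vehicle-treated cultures served as reference for growth inhibition of compound-exposed mec2-1 yeast.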

[3] = NCI Yeast Anticancer Drug Screen. Data for the sgs1 mgt1 strain (AID 161);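 further: 0% = growth of cultures given vehicle only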; settings: S. cerevisiae sgs1 mgt1 strain, at 50.0 µM, stronger effect = higher value
Summary of the method: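 Inhibition of yeast growth, normalised to vehicle-treated controls, is reported for a strain bearing genetic alterations in DNA damage repair.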

[4] = NCI Yeast Anticancer Drug Screen. Data for the cln2 rad14 strain (AID 165);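 further: 0% = growth equal to vehicle treated cultures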; settings: S. cerevisiae cln2 rad14 strain, at 50.0 µM, stronger effect = higher value
Summary of the method: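 Each compound was tested on cln2 rad14 yeast. Inhibition of growth was calculated against vehicle-exposed controls.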

[5] = NCI Yeast Anticancer Drug Screen. Data for the bub3 strain (AID 167); settings: S. cerevisiae bub3 mutant strain, at 50.0 µM, stronger effect = higher value
Summary of the method: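 Growth of a checkpoint-deficient yeast mutant is measured after compound exposure. Values represent inhibition relative to vehicle.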

[6] = NCI Yeast Anticancer Drug Screen. Data for the mlh1 rad18 strain (AID 175); settings: S. cerevisiae mlh1 rad18 strain growth inhibition; at 50.0 µM; stronger effect = higher value
Summary of the method: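 Vehicle-treated cultures served as the reference for growth inhibition in a yeast strain carrying DNA damage repair alterations exposed to each compound.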

Measured: growth inhibition

CCC1N(C)CCCN1C
inactive: [1] 9.25% | [2] -2.9% | [3] 10.2% | [4] 0.95% | [5] 0.9% | [6] 6.55%

OC1CCC(O)[C@H]2[C@@H]1[C@@H]1S[C@H]2c2ccccc21 (some centres undefined)
inactive: [1] -2.55% | [2] -14.8% | [3] -22.4% | [4] 1.7% | [5] -10.3% | [6] -1.85%

O=C/C(=C(/Br)I)c1ccccc1
inactive: [1] 5.25% | [2] 2.85% | [3] 24.9% | [4] 8.7% | [5] 8.7% | [6] -27.1%

COC(=O)C1(CC(=O)/C=C/c2ccccc2)NC(=S)NC(=O)C1C#N (centres undefined)
inactive: [1] 15.7% | [2] -3.65% | [3] -8.4% | [4] 10.1% | [5] -19.9% | [6] 9.9%

Nc1cccc(C(=O)O)c1C(=O)O
inactive: [1] 19.7% | [2] 15.7% | [3] 25% | [4] -1.7% | [5] -4.2% | [6] 20.9%

NC(=O)C(=CNc1nc(-c2ccc(Cl)c(Cl)c2)cs1)C(N)=O
inactive: [1] -53.9% | [2] -45.1% | [3] -29.4% | [4] -17.2% | [5] -6.5% | [6] -8.25%

Nc1cccc(Nc2nc3ccccc3nc2NS(=O)(=O)c2ccccc2)c1
inactive: [1] 18.5% | [2] 22.6% | [3] 14.6% | [4] -11.3% | [5] -2.5% | [6] -9.1%

COc1ccc2c(=O)cc[nH]c2c1OC
inactive: [1] -13.9% | [2] -16.4% | [3] -8.2% | [4] -23.9% | [5] 9.1% | [6] 4.85%

CC(=O)OCCn1cnc2c(NCC=C(C)C)ncnc21
inactive: [1] -28.4% | [2] -12.4% | [3] -40% | [4] 0.75% | [5] 7.5% | [6] -45%

COC(=O)C1=C(CO)C2C=CC1C2 (centres undefined)
inactive: [1] 3.25% | [2] 26.1% | [3] -1.1% | [4] 6.55% | [5] 6.15% | [6] 6.7%

Cc1cccn(C(=O)c2ccccc2)c1=N
inactive: [1] -8.2% | [2] 4.1% | [3] 1.35% | [4] -41.7% | [5] -16.9% | [6] 29.3%

O=C(SCCN1CCCC1)C(O)(c1ccccc1)C1CCCC1 (centres undefined)
inactive: [1] 14.8% | [2] -6% | [3] -5.3% | [4] -7.95% | [5] -2.35% | [6] 11.7%

COc1cccc(NC(=O)/C(CS(=O)(=O)CCC(C(C)=O)C(C)=O)=N\NC(C)(C)C)c1
inactive: [1] 11.7% | [2] 0.7% | [3] -20.8% | [4] -21.9% | [5] 1.3% | [6] 7.1%

CCOC(=O)/C(=C\OC(=O)c1ccccc1)NC(=O)Cc1ccccc1
inactive: [1] -1.9% | [2] 25.6% | [3] 22% | [4] -98.8% | [5] 37.2% | [6] 23.4%

CCCCOCCOC(=O)C(C)O (centres undefined)
inactive: [1] 18.9% | [2] 13.7% | [3] 11.9% | [4] 6.6% | [5] -1% | [6] 6.4%

C/C(=N/NC(N)=S)c1ccc[nH]1
inactive: [1] -18.1% | [2] -14.2% | [3] -3.75% | [4] 20.9% | [5] -39% | [6] -10.4%

CCCCNc1ncnc2c1cnn2-c1ccccc1
inactive: [1] 7% | [2] -1% | [3] 3.2% | [4] -26.9% | [5] -4.75% | [6] 0%

Cc1cccc(NC(=O)Oc2cc(C)c(Cl)cc2C(C)C)c1
active: [1] 93% | [2] 98.9% | [3] 96.8% | [4] 93.3% | [5] 98.5% | [6] 98%

CCCCCCCCCCCCCCCC(=O)OCC(O)CO (centres undefined)
inactive: [1] -28.4% | [2] -0.35% | [3] -6.25% | [4] -167% | [5] -11% | [6] 1.1%

c1ccc(C2N3CCCCC3[C@@H]3c4[nH]c5ccccc5c4CCN23)nc1 (some centres undefined)
inactive: [1] -26.8% | [2] -36.5% | [3] -6.5% | [4] 13.3% | [5] -25.9% | [6] -4.1%

CC(=O)Nc1cnc2ccccc2c1
inactive: [1] 9.65% | [2] -0.4% | [3] 7.1% | [4] -2.8% | [5] 4.6% | [6] -15.7%

CCCCCCCCC(Br)C(Br)CCCCCCCC(=O)NCCCOC (centres undefined)
inactive: [1] -2.45% | [2] -13.5% | [3] 1.95% | [4] -33.1% | [5] 1.95% | [6] 18.3%

CCCCCCCCCCCCCCCCOc1ccc(C(=O)O)cc1
inactive: [1] 1.4% | [2] 0.75% | [3] 5.3% | [4] 8.35% | [5] 3% | [6] -16%

C[N+]([O-])(CCO)Cc1ccccc1 (centres undefined)
inactive: [1] -1.45% | [2] -17.8% | [3] -6.1% | [4] 0.95% | [5] 4.75% | [6] -14.3%

N#C/C=C\c1ccc(F)cc1
inactive: [1] 27.1% | [2] 9.7% | [3] 17.1% | [4] 3.35% | [5] 10.8% | [6] 12.2%

CC(=O)OC1C(C2COCO2)OCOC1C1COCO1 (centres undefined)
inactive: [1] -3.3% | [2] -7.15% | [3] 3.5% | [4] -16.6% | [5] -6.65% | [6] -18%

N/N=C1\C(Cl)=C(Cl)c2ccccc21
inactive: [1] 6.65% | [2] -6.35% | [3] 10.2% | [4] -11.8% | [5] 2.95% | [6] 8.3%

CC1(C)CC(OP(=O)(c2ccccc2)c2ccccc2)CC(C)(C)N1O
inactive: [1] 5.25% | [2] 12.8% | [3] -6.3% | [4] 3.1% | [5] 13.3% | [6] 11.2%

O=C(O)C(Cc1ccccc1)c1ccccc1 (centres undefined)
inactive: [1] -39.4% | [2] -12.4% | [3] -11.8% | [4] -21.4% | [5] 9.4% | [6] 2.85%

O=C(O)c1cc2ccccc2c(N=Nc2cc(C(F)(F)F)ccc2Cl)c1O
inactive: [1] -12.2% | [2] -9.65% | [3] -4.05% | [4] 5.4% | [5] -6.3% | [6] -13.1%

NC(=O)c1ncn(C2OC(CO)C(O)C2O)c1NC=O (centres undefined)
inactive: [1] 1.95% | [2] -3.9% | [3] -2.25% | [4] 7.6% | [5] 9.85% | [6] 17.9%

CCc1ccccc1NC(=O)CC1NC(=O)CS1 (centres undefined)
inactive: [1] -8.95% | [2] -9.3% | [3] 4.4% | [4] 9.9% | [5] -30.4% | [6] -21.4%

COC(=O)c1c(O)c2c(c3c1OC(C)(C)CC3)OC(C)(C)CC2
inactive: [1] -13.3% | [2] 0.1% | [3] -17.1% | [4] -2.55% | [5] 8.05% | [6] 11.4%

CCOC(=O)c1ccc(/C(C)=N/NC(N)=S)cc1
inactive: [1] 7.35% | [2] 3.8% | [3] 21% | [4] 15.4% | [5] 5.35% | [6] -9.5%

Cc1cnc2cc(Cl)ccc2c1NCCN(CC(C)C)CC(C)C
inactive: [1] -11% | [2] 0.7% | [3] -10.6% | [4] -22.5% | [5] 0.05% | [6] -30.8%

COC1(NS(=O)(=O)c2ccc(C)cc2)CC1
inactive: [1] -43.8% | [2] -25.2% | [3] -12.1% | [4] -39.1% | [5] 10.4% | [6] -3.85%

Cc1nn(-c2ccccc2)c2c1N=C(C(=O)O)CC(c1ccccc1)=N2
inactive: [1] 18.7% | [2] 25.9% | [3] 23.9% | [4] 28.1% | [5] 16.7% | [6] 13.8%

CCC(=O)C1(N2CCOCC2)CCN(CCCC(=O)c2ccc(F)cc2)CC1
inactive: [1] -25.4% | [2] -9.45% | [3] -1.75% | [4] 1.5% | [5] -0.3% | [6] 22.1%

Cc1c(C#N)c(=N)oc2ccccc12
inactive: [1] 7.9% | [2] 7.35% | [3] 22.8% | [4] 14.5% | [5] 18.1% | [6] -31.5%
